The values that follow come from PubChem BioAssay (Tox21).

Each structure is given as a SMILES string. Unmarked numbers belong to inactive results. Calls of active or inactive are those of the source. Calls come from the whole dose curve; as a rule, active = well fitted curve in the direction sought with a large enough effect in the repeat runs; inconclusive = weak or mixed curves; inactive = flat fitted curve, though single readings scatter.
% is set by controls: 0 for no effect and ±100 for the full control effect; potency is the fitted concentration of half-maximal effect.

The nature of the test: qHTS assay to test for compound auto fluorescence at 460 nm (blue) in HEK293 cell free culture (AID 720681). The settings on record: cell-free medium, autofluorescence 405/460 nm (blue); series mostly up to 91.3 µM; fluorescence, % of fluorescent control: at the top concentration. From the text: U.S. Tox21 Program National Center for Advancing Translational Sciences [NCATS] NIH Chemical Genomics Center [NCGC] U.S. Environmental Protection Agency [EPA] National Institutes of Environmental Health Sciences [NIEHS] National Toxicology Program [NTP] U.S. Food and Drug Administration [FDA] Tox21 Assay Overview: Compound auto fluorescence often interferes with screening of the compound library against various biological targets and signaling pathways. Some of these compounds may have fluorophoric properties. Such properties may interfere with the assay outputs resulting in false positives and/or negatives. To decrease such complications and ensure the compound activities are relevant in terms of biological response, the Tox21 10K compound library was screened for auto fluorescence. From the fluorophores used as reporter signals in our screening assays, the auto fluorescence equivalencies of compounds against three fluorophores have been evaluated: Triamterene, Fluorescein and Rose Bengal sodium for blue, green and red fluorescence, respectively. The fluorescence intensities were measured using Excitation/Emission wavelengths at 405/460nm, 485/535nm and 540/590nm for blue, green and red labels, respectively. This assay includes the blue fluorescence data.
Tox21 Assay Protocol Summary: 5 uL of culture medium (DMEM containing 10% FBS) per well was dispensed into black wall/clear bottom 1536-well plates using a Multidrop Combi Dispenser (ThermoFisher Scientific, Waltham, MA). After 23 nL compound or DMSO vehicle was transferred into assay plate by a pintool work station (Kalypsys, San Diego, CA), fluorescence intensities in the assay plates were measured by an Envision (PerkinElmer, Shelton, CT) plate reader using three labels for measuring blue, green and red fluorescence at […] 460, 535 and 590nm respectively.
With `COc1cc(/C=C/C(=O)O[C@H]2CC[C@]34C[C@]35CC[C@]3(C)[C@@H]([C@H](C)CCC=C(C)C)CC[C@@]3(C)[C@@H]5CC[C@H]4C2(C)C)ccc1O`, the Potency result was “inactive”.
Take `O=c1c(-c2ccccc2)c1-c1ccccc1`: the “fluorescence, % of fluorescent control” value was 0.0752% [at 46 µM].
On to `O=CC=C(c1ccccc1)c1ccccc1`, for which the “fluorescence, % of fluorescent control” value is -0.23%.
On the same count and under the same terms, under `COCCCC/C(=N\OCCN)c1ccc(C(F)(F)F)cc1` stands 0.138% [at 46 µM]; under `CC(C)(C)C(=O)OCOC(=O)C1N2C(=O)CC2S(=O)(=O)C1(C)C` (stereo not given), -0.0364% [at 46 µM].
On to `C1CCCC1`, for which the “fluorescence, % of fluorescent control” value is 0.0147%.
Still for that read-out and setting: the result for `CCCN(CCC)C(=O)C(CCC(=O)OCCCN1CCN(CCOC(=O)Cc2c(C)n(C(=O)c3ccc(Cl)cc3)c3ccc(OC)cc23)CC1)NC(=O)c1ccccc1` (stereo not given) reads 0.0177% [at 46 µM]; that for `COc1c(C)c2c(c(O)c1C/C=C(\C)CCC(=O)O)C(=O)OC2`, -0.004% [at 18.6 µM]; that for `Fc1ccc(C(c2ccc(F)cc2)N2CCN(C/C=C/c3ccccc3)CC2)cc1`, 0.0179% [at 46 µM].
The same measure, in the same setting: the result for `CCCCCCCCCCCCCC[P+](CCCC)(CCCC)CCCC` (tested in a mixture with another compound) reads 0.0047%.
Take `CCCCc1oc2ccc(NS(C)(=O)=O)cc2c1C(=O)c1ccc(OCCCN(CCCC)CCCC)cc1`: the “fluorescence, % of fluorescent control” value was -0.0158% [at 46 µM].
On the same count and under the same terms, under `Clc1ccc2cc3ccccc3cc2c1` stands 0.296%; under `O=C(Oc1cccc2cccnc12)c1ccccc1`, -0.0105% [at 46 µM]; under `Oc1c(Cl)cc(Cl)c2cccnc12`, 0.0212% [at 46 µM].
The same measure, in the same setting: under `On1ccccc1=S` stands 0.0048%; under `CCCCCCCC[N+](CCCCCCCC)(CCCCCCCC)CCCCCCCC`, 0.0298%.
In the case of `O=C1c2ccccc2Cc2ccccc21`, the “fluorescence, % of fluorescent control” value was -0.0073%.
On to `CC(NN)c1ccccc1` (stereo not given), for which the “fluorescence, % of fluorescent control” value was 0.0766% [at 46 µM].
With `COc1cccc(N)c1`, the “fluorescence, % of fluorescent control” value was 0.085%.
Same read-out and setting: the result for `CCOC(=O)c1nc(C(Cl)(Cl)Cl)n(-c2ccc(Cl)cc2Cl)n1` reads -0.109%; that for `Fc1ccc([C@@H]2CCNC[C@H]2COc2ccc3c(c2)OCO3)cc1`, 0.0293% [at 46 µM]; that for `CCCCCCCC/C=C\CCCCCCCCOCCO`, 0.0044% [at 95.7 µM].
For `O=c1cccccc1O`, the “fluorescence, % of fluorescent control” value is 0.0171% [at 95.7 µM].
Regarding `Cc1ccc(O)c2ncccc12`, the “fluorescence, % of fluorescent control” value was -0.0119% [at 46 µM].
With `CC(C)c1ccc2c(c1)CC[C@H]1[C@](C)(CN)CCC[C@]21C`, the “fluorescence, % of fluorescent control” value was 0.0451%.
In the case of `Cc1[nH]nc2c1N=C(c1ccccc1Cl)c1cc([N+](=O)[O-])ccc1N2`, the “fluorescence, % of fluorescent control” value was -0.675%.
The same measure, in the same setting: the result for `CCOC(=O)/C=C(C)/C=C/C=C(C)/C=C/c1c(C)cc(OC)c(C)c1C` reads 1.23% [at 46 µM]; that for `NNC(=O)c1cccc(C(=O)NN)c1`, -0.0361%.
Same read-out and setting: under `CC(=O)OCC(C)OC(C)=O` (stereo not given) stands -0.354%.
For the compound `CCOC(=O)O[C@H](C)OC(=O)c1ccc2c(c1)cc(C(=O)NC1CCN(C(C)C)CC1)n2Cc1cc(-c2ccc(Cl)s2)on1`, the “fluorescence, % of fluorescent control” value is 0.0562%.
Take `NNc1nc(-c2ccc([N+](=O)[O-])cc2)cs1`: the “fluorescence, % of fluorescent control” value is -0.446%.
Same read-out and setting: under `CCc1cc(Cc2cc(CC)c(N)c(CC)c2)cc(CC)c1N` stands 0.0448%.
For the compound `OCCN(CCO)c1nc(N2CCCCC2)c2nc(N(CCO)CCO)nc(N3CCCCC3)c2n1`, the Potency was 12.6 µM (active).
Same read-out and setting: the result for `O=C1Cc2cc(CCN3CCN(c4nsc5ccccc45)CC3)c(Cl)cc2N1` reads “inactive”.
Turning to `N=C1C=CC(=C(c2ccc(N)cc2)c2ccc(N)cc2)C=C1`, the “fluorescence, % of fluorescent control” value is -0.155%.
Same read-out and setting: the result for `N=C1N=C(N)c2ccccc21` reads -0.053%; that for `O=C(NOCC1CC1)c1ccc(F)c(F)c1Nc1ccc(I)cc1Cl`, 0.999% [at 46 µM]; that for `CN(C)C(=O)C1(N2CCCCC2)CCN(CC[C@@]2(c3ccc(Cl)c(Cl)c3)CN(C(=O)c3ccccc3)CCO2)CC1`, -0.0995%.
`N#CSc1ccc(N)c([N+](=O)[O-])c1`: the “fluorescence, % of fluorescent control” value is -0.637%.
For the compound `CCCC/C=C/CCCCO`, the “fluorescence, % of fluorescent control” value is -0.297%.
